Only some compounds are listed: those with a hit (about 3.5% of all), similar ones and a draw of the others.
MITF inh: human MITF inhibition, primary screen; AlphaScreen MITF homodimerization, bead proximity signal; inhibition, % at 2.6 µM; 650,000 compounds, 0.91% hits; AID 1259374; in the data active = inhibition above about 50%;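 note: 0% = vehicle wells with protein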
TEAD-YAP block: TEAD-YAP interaction inhibition; HEK-TIYL cells, TEAD-Gal4/YAP UAS-luciferase luminescence; inhibition, % at 9.12 µM; 640,000 compounds, 1.4% hits; AID 1259422; in the data active = inhibition above about 32%;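 note: 0% = median of test compound wells and 100% = reference inhibitor wells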
GPR151 ag: activators of human GPR151; Q8TDV0; PathHunter beta-arrestin GPR151 cells, luminescence; activation, % at 11.2 µM; 650,000 compounds, 1% hits; in the data active = activation above about 4.9%;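 note: 0% = median of compound wells and 100% = cells with positive control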
Target sequence (Q8TDV0 whole entry, looked up): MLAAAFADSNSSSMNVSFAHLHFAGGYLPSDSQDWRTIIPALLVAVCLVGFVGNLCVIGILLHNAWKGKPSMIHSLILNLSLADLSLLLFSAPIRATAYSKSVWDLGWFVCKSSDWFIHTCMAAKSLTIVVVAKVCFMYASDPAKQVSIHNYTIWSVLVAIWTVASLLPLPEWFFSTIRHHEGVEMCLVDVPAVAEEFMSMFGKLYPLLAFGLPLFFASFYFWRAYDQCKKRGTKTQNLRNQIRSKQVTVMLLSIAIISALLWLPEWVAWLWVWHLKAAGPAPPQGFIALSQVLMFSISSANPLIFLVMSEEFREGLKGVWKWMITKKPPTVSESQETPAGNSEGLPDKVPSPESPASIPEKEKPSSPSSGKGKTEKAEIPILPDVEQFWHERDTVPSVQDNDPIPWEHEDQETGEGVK
FBW7 act: activators of human E3 ligase FBW7; Q969H0; AlphaScreen FBW7–phospho-cyclin E peptide binding, activator screen; normalized activity (activation), % at 26.1 µM; 650,000 compounds, 0.13% hits; AID 1259310; in the data active = normalized activity above about 1.9%;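 note: purified mutant Fbw7 with reduced substrate affinity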
Active calls of the source: *.

SMILES | MITF inh | TEAD-YAP block | GPR151 ag | FBW7 act
Oc1c(Br)cc(/C=C/c2ccc3cccc(O)c3n2)cc1Br | 7 | 17 | -1 | 0
O=C(COc1ccc(C2CCCCC2)cc1)NCCOc1ccc(Cl)cc1 | 5 | -5 | 2 | 0
CNc1nc(Nc2ccc(C)c(C)c2)c2nccnc2n1 | 0 | 6 | -2 | 1
Cc1c(C(=O)Nc2c(F)cccc2F)sc2ncnc(N3CCN(c4ccccc4)CC3)c12 | 22 | -5 | 1 | 0
Cc1ccccc1Nc1cccccc1=O | 17 | -19 | -1 | 0
O=C(Nc1cnc2cnc(-c3ccc(N4CCOCC4)cc3)cn12)C1CCOC1 (centres undefined) | 6 | -18 | -1 | 2.4*
CN(C)c1c2c(c(C#N)c3nc4ccccc4n13)CCC2 | -18 | 3 | -1 | 0
COc1ccc(COC(=O)C2=C(C)NC3=C(C(=O)CC(C)(C)C3)C2c2ccccc2)cc1 (centres undefined) | 14 | 7 | 0 | 2.6*
COc1cccc2c(SCC(=O)Nc3ccc4c(c3)OCCO4)nccc12 | 9 | 51* | -1 | 0
CC1(C)Cc2c(sc(NC(=O)c3ccccc3)c2C(=O)O)CO1 | 4 | 47* | -5 | 0
O=C(Nc1cccc(C(F)(F)F)c1)c1ccc(Cl)c([N+](=O)[O-])c1 | 4 | 62* | -1 | 0
CCOC(=O)C1=CN(C(C)C)C=C(C(=O)OCC)C1c1ccccc1Br | -6 | -4 | 0 | 2.0*
CCCCC(C(=O)OCC)(C(=O)OCC)c1cc(Nc2ccc(C)cc2)c2c3c(onc13)-c1ccccc1C2=O | 55* | -10 | -1 | 0
Cc1ccnc(NC(=S)NC(=O)c2ccccc2)c1 | -3 | 34* | 1 | 0
COc1ccccc1NC(=O)N1CCC(C(=O)NC(c2ccccc2)c2ccccn2)CC1 (centres undefined) | 4 | -3 | 1 | 0
CCN1CCN(C(c2nnnn2CCOC)C(C)C)CC1 (centres undefined) | 20 | 13 | 0 | 0
CCN(CCO)c1ccc(NC(=S)Nc2ccccc2F)cc1 | 8 | 66* | -9 | 0
Cc1c(CNC(C)c2ccccc2)c(C(=O)O)c(C)n1Cc1ccccc1 (centres undefined) | -12 | -10 | 0 | 0
COc1ccc(CCNC(=O)c2cccc(Nc3ccc(N4CCOCC4)cc3)n2)cc1 | 16 | 59* | 4 | 0
CCCn1c(SCC(=O)Nc2ccccc2C)nc2c(oc3ccccc32)c1=O | -2 | -2 | 0 | 0
COc1ccc2cc3c(N)nn(C(=O)Cc4c[nH]c5ccccc45)c3nc2c1 | 5 | 75* | 0 | 0
c1ccc(-c2ccc3cnc(Nc4ccc(-n5cnc(N6CCOCC6)n5)cc4)nc3c2)cc1 | 16 | -3 | 0 | 0
COc1ccc(CC(=O)Nc2cc(Nc3ccccc3C(N)=O)c(C(F)(F)F)cn2)cc1 | -2 | 98* | -2 | 0
Cc1ncn(-c2ccc(Nc3nccc(-c4cncc(N5CCC(O)CC5)c4)n3)cc2)n1 | 5 | 74* | 0 | 0
O=[N+]([O-])C1COC(c2ccccc2)OC1 (centres undefined) | 8 | 3 | -2 | 0
SMILES | MITF inh | TEAD-YAP block | GPR151 ag | FBW7 act
Cc1cc(OCC(=O)Nc2ccccn2)ccc1Cl | -4 | 64* | 3 | 0
CCN1CCN(C(CC(C)C)c2nnnn2Cc2ccc(F)cc2)CC1 (centres undefined) | -5 | 53* | -1 | 0
Cc1cccc(Nc2c([N+](=O)[O-])ccc3nonc23)c1 | -8 | 3 | -1 | 0
O=c1[nH]c2ccc(N=Cc3ccc(O)c(O)c3O)cc2[nH]1 | 68* | -4 | 0 | -1
O=C(CSc1ncnc2sc3c(c12)CCCC3)NC12CC3CC(CC(C3)C1)C2 | 1 | -12 | 4 | 0
O=C(Cc1ccc2c(c1)OCO2)Nc1cc(Nc2ccccc2-c2nn[nH]n2)c(C(F)(F)F)cn1 | 10 | 5 | -1 | 1
CC1CN(C2CCN(Cc3cc(Br)ccc3O)CC2)CC(C)O1 (centres undefined) | 70* | 10 | 0 | 0
NC(=O)C1CCN(C(=O)/C=C/c2ccc([N+](=O)[O-])cc2)CC1 | 20 | -4 | 4 | 0
O=C(c1ccc2c(c1)OCO2)N1CCN(Cc2ccc3c(c2)OCO3)CC1 | -3 | -4 | -2 | 0
C(=N/Nc1nnc2c(n1)[nH]c1ccccc12)/c1c[nH]c2ccccc12 | 1 | -2 | 0 | 1
O=C(COc1ccc(Cl)cc1Cl)Nc1cccc(C(=O)O)c1 | -14 | 97* | -7 | 0
CC(C)N(CCNC(=O)c1cnc(Oc2ccccc2)s1)C(C)C | 42 | 5 | -1 | 0
Cc1ccc(-c2cnn3c(N4CCC[C@H]4CO)ccnc23)cc1 | -19 | 96* | -2 | 0
Cc1cc(I)ccc1NS(=O)(=O)c1cccc(C(=O)O)c1 | 14 | 0 | 0 | 0
CCNc1nc(NCC)n2c(SCC(=O)Nc3cc(=O)n(C)c(=O)n3C)nnc2n1 | 73* | -3 | 0 | 0
Cc1ccc(C)c(-c2nc3cc(N)ccc3o2)c1 | 6 | 37* | 0 | 0
COc1cc(/C=N/NC(=S)NC(C)C)cc(OC)c1O | 8 | -3 | 3 | 0
N#Cc1c(N)nc(SCC(=O)O)c(C#N)c1-c1ccc(O)cc1 | -9 | -3 | 5 | 0
O=C(Nc1nc2cc3c(cc2s1)OCO3)C1=COCCO1 | 4 | 52* | -12 | 0
COc1ccc(C(NC(C)=O)c2ccc3cccnc3c2O)cc1 (centres undefined) | 48 | 86* | 0 | -2
O=[N+]([O-])c1cc(CN2CCN(c3ccccc3)CC2)c(O)c2ncccc12 | 61* | 48* | 0 | -1
COc1ccc(S(=O)(=O)Nc2cccc3c(C)c(C)[nH]c23)cc1 | 10 | 44* | 2 | 0
CCc1ccc(/C=C/c2c([N+](=O)[O-])c(=O)n(C)c(=O)n2C)cc1 | 4 | 44* | 0 | 0
Oc1cccc(/C=N/NC(=S)N/N=C/c2cccc(O)c2O)c1O | 37 | -1 | 0 | 0
CCn1nc2c3c(C)c(C)sc3nc(C(C)C)n2c1=O | 5 | 6 | 2 | 0
SMILES | MITF inh | TEAD-YAP block | GPR151 ag | FBW7 act
CCCS(=O)(=O)N1CCN(Cc2cccc(F)c2)CC1 | 45 | -9 | 2 | 0
O=C(N/N=C\c1ccc(O)cc1O)c1ccc(=O)[nH]n1 | 60* | 3 | 1 | -3
O=c1cc(-c2ccccc2)[nH]n1-c1nc2ccccc2[nH]1 | 40 | 16 | -1 | -1
c1ccc(CNc2ncnc3sccc23)cc1 | -4 | 2 | 0 | 0
CCC(C)NC(=O)C1=CC(c2ccc(OC)c(OC)c2)=NS(=O)(=O)N1C (centres undefined) | 8 | 12 | 1 | 0
CN1CCN(c2ccc(-c3nc(NC4CC4)c4ncn(-c5ccsc5)c4n3)cc2)CC1 | 5 | 49* | 1 | 0
CC1CCCN(C2=NC(=O)/C(=C/c3ccc(O)cc3)S2)C1 (centres undefined) | 11 | 49* | -1 | 0
COc1ccc(CC(=O)NNC(=O)c2ccccc2C)cc1 | -7 | -5 | -1 | 0
CCN(CC)S(=O)(=O)c1ccc(C(=O)OCC(=O)c2ccc(F)cc2)cc1 | 5 | 10 | 0 | 0

Bioassay records as filed in PubChem.
